Giardia FBPA inh: blocks Giardia fructose-bisphosphate aldolase activity; A8B2U2; purified Giardia FBPA; Potency, µM (top dose mostly 59.6 µM), for inactives: top-dose activity, negative = inhibition, actives largely listed as inhibitors; actives 0.71% (n = 290,000); note: nearly all actives have a fitted effect of over 55% in size
Target sequence (A8B2U2 whole entry, looked up): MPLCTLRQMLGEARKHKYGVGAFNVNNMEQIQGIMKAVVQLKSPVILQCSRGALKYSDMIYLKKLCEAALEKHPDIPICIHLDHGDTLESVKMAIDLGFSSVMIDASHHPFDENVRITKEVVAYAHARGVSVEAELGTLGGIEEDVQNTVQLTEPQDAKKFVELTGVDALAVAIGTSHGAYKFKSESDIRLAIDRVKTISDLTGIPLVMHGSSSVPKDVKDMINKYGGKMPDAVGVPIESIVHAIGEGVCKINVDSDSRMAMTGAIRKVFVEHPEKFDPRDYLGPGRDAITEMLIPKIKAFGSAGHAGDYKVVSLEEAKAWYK
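40 nM FBPA preincubated 10 min at RT with compound (up to 57.5 uM final), then substrate plus GAPDH/TPI/NAD/arsenate coupling and diaphorase/resazurin added. Fluorescence read after 20 min at RT, 525/598 nm.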
AmpC inh no detg: AmpC beta-lactamase inhibition without detergent. P00811. AmpC nitrocefin hydrolysis, absorbance 480 nm, 0.0001% Triton. Potency, µM (series often up to 57.1 µM), for the others: at the top dose activity change, negative = inhibition, actives largely listed as inhibitors. actives 0.52% (n = 330,000). AID 485341;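 note: plate controls were no compound for no effect and no enzyme for full effect; nearly all actives have a fitted effect of over 20% in size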
Target sequence (P00811 whole entry, looked up): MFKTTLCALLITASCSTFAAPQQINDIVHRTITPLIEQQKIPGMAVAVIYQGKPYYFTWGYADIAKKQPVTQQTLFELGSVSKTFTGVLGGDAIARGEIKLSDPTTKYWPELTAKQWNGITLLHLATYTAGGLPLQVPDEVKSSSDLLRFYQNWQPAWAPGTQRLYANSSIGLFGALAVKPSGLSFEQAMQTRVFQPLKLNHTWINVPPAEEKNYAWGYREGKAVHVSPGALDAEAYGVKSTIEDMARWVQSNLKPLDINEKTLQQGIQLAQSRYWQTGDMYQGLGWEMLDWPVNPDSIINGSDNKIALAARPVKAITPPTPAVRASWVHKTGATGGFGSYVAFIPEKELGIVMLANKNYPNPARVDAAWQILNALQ
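AmpC (5.3 nM in the dispensed reagent) in 20 mM phosphate pH 7.0 with 0.01% (detergent screen) or 0.0001% Triton X-100 was preincubated with compounds for 15 min at room temperature. Nitrocefin was then added from an 800 uM solution, and hydrolysis was followed at 480 nm.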
RE007 growth inh: less growth of the S. pombe RE007 Vpr strain; Potency, µM (doses to about 92.2 µM), inactives show top-dose activity change, negative = less growth, hits mostly inhibitors; AID 651644; actives 0.21% (n = 360,000); S. pombe RE007 Vpr strain, BacTiter-Glo ATP luminescence, 24 h; active = well fitted falling curve with a large enough effect; inconclusive = small, poorly fitted or top-dose-only effect; inactive = no such curve, though single readings can be large or run the other way; note: nearly all actives have a fitted effect of over 50% in size
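Fission yeast strain RE007, carrying one chromosomally integrated HIV-1 vpr copy, was seeded at OD 0.01 in PMG+AL medium with 23 nL pinned compound. After 24 h at 30 °C and 99% humidity, viability was read by BacTiter-Glo luminescence.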
Sm TGR inh: S. mansoni TGR enzyme inhibition; purified TGR, DTNB reduction, TNB absorbance 405 nm; actives 3% (n = 360,000); Q962Y6; AID 485364; Potency, µM (doses to about 114 µM), for inactives: top-dose activity change, negative = inhibition, usual class: inhibitors; note: nearly all actives have a fitted effect of over 60% in size
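Kinetic colorimetric format: TGR-catalysed, NADPH-driven DTNB reduction monitored via TNB absorbance. Enzyme dispensed at 20 nM; compound exposure 15 min at room temperature before reaction start.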
AmpC inh detg: blocks E. coli AmpC beta-lactamase in detergent assay; AID 485294; Potency, µM (series often up to 114 µM), without a hit: at the highest dose activity change, negative = inhibition, most hits filed as inhibitors; actives 0.041% (n = 370,000); AmpC hydrolysis of nitrocefin, absorbance 480 nm, 0.01% Triton;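 note: 0% = no-compound wells and -100% = no-enzyme wells; nearly all actives have a fitted effect of over 25% in size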
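20 mM phosphate pH 7.0 + 0.01% (detergent screen) or 0.0001% Triton X-100; 5.3 nM AmpC reagent; cpd preinc 15 min RT; nitrocefin (800 uM stock) to start; A480 q20 s × 4 min; Activity was normalised to no-enzyme and no-compound control wells.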
* hit, by the source's call; ? = inconclusive; nt = no result given; ! = a repeat was not active; [ ] = dose if it differs, or a comment. Rows were chosen to be rich in hits. Some 3.4% of all compounds tested hit in one or more screens of this group. Unless noted, calls come from the whole dose curve; as a rule, active = well fitted curve in the direction sought with a large enough effect; inconclusive = small, poorly fitted or top-dose-only effect, or another doubt; inactive = no such curve, though single readings can be large; an effect the other way counts as inactive or inconclusive. Unless noted, % is set by controls: 0 for no effect and ±100 for the full control effect; potency is the fitted concentration of half-maximal effect.

SMILES	Giardia FBPA inh	AmpC inh no detg	RE007 growth inh	Sm TGR inh	AmpC inh detg
O=C(O)c1ccc(COc2c(F)c(F)c(F)c(F)c2F)o1	27%	-16%	-13%	45µM*	-9%
O=C(Nc1ccc2c(c1)OCO2)c1noc2c1CCCC2	-22%	-16%	5µM*	-4%	-10%
Cc1ccccc1-c1nc(CS(=O)(=O)CC(=O)NCCCN2CCCC2=O)c(C)o1	7%	39%	20%	20µM*	-13%
C=CC(=O)Nc1sc2c(c1C(N)=O)CCCC2	nt	-16%	-2%	40µM*	?
CCC1(C(=O)OC)NC(c2ccco2)C2C(=O)N(c3ccccc3)C(=O)C21 (stereo not given)	-5%	-5%	6%	0%	-13%
COc1ccc(Cn2c(C(=O)O)c(CNCCc3ccco3)c3ccc(OC)cc32)cc1	nt	nt	nt	45µM*	6%
CN(C)S(=O)(=O)c1ccc2c(c1)/C(=C/c1cc3c([nH]1)CCCC3)C(=O)N2	-4%	-19%	3%	50µM*	?
NC[C@@H]1O[C@H](C23CC4CC(CC(C4)C2)C3)Cc2c1ccc(O)c2O	?	-9%	-4%[18.4 µM]	7.9µM*	7%
O=C(CC1C(=O)NCCN1Cc1ccc(F)cc1Cl)NC1CCCCCCC1 (stereo not given)	-7%	117%	-15%	?	-7%
CCCCN(C(=O)c1ccc(N(C)S(=O)(=O)c2ccc(C)cc2)cc1)c1c(N)n(CCCC)c(=O)[nH]c1=O	nt	-30%	0%	-3%	?
C=CCn1c(CCNC(=O)c2ccco2)nc2ccccc21	nt	-1%	-3%	-6%	-7%
C[C@@H]1C[C@@H](O)[C@@]2(O)[C@]13CC(=O)OC[C@]2(C)[C@@](C)(O)C(=O)C3	7%	nt	nt	nt	nt
Oc1c(C=NCc2ccc(F)cc2)[nH]c2ccc(Br)c(Cl)c12	?	-44%	nt	32µM*	-4%
COC(=O)CSc1nnc(CSc2nc(C)cc(C)n2)n1Cc1ccco1	-4%	22%	3%	40µM*	-1%
Cn1c(/N=C/c2c(O)ccc3ccccc23)nc2ccccc21	0.71µM*	-25%	-10%	10µM*	5%
Cc1c(C(=O)O)c(O)cc2c1C(=O)c1c(O)c([C@@H]3O[C@H](CO)[C@@H](O)[C@H](O)[C@H]3O)c(O)c(O)c1C2=O	nt	-11%	?	nt	nt
C=CCC1CCC/C(=N\NS(=O)(=O)c2ccc(C)cc2)C1 (stereo not given)	nt	-31%	0%	-31%	-2%
O=C(CCC(=O)N(CC(=O)NC1CCCCC1)CC1CCCO1)Nc1nccs1 (stereo not given)	3%	-2%	-5%	-1%	-5%
O=C1CC(N2CCN(c3ccccc3)CC2)C(=O)N1c1ccc2c(c1)OCO2 (stereo not given)	6%	-5%[2.29 µM]	-11%	-16%	-2%
CC12COC3(C(=O)Nc4nccs4)CC1CCC32C (stereo not given)	0%	-26%	-16%	-25%	-7%
CCOC(=O)/C=C/C(=O)OCC(=O)Nc1ccc(C)cc1	3%	1%[11.4 µM]	?	13µM*	-13%
COCCn1c(SCC(=O)OC(C)C)nnc1-c1ccccc1	1%	-16%	-1%	-25%	?
OC(c1ccccc1)C1CN(Cc2ccccc2)CCC1(O)c1ccccc1 (stereo not given)	6%	-31%	-3%	20µM*	?
CCc1c(C)nc2nncn2c1NCc1ccc(OC)cc1	nt	nt	nt	8%	18%
c1ccc(CSc2nnc(-c3ccco3)n2Cc2ccco2)cc1	-2%	-18%	21%	45µM*	-10%
SMILES	Giardia FBPA inh	AmpC inh no detg	RE007 growth inh	Sm TGR inh	AmpC inh detg
Cc1cc(Cl)ccc1NC(=O)CN1C(=O)NC2(CCCc3ccccc32)C1=O (stereo not given)	nt	-8%	-29%	-2%	-7%
CC(C)=CCc1c(O)ccc2c1OC(c1ccc(O)c(O)c1)CC2=O (stereo not given)	-17%	-53%	3%	56µM*	3%
CCOC(=O)c1c(-n2c(C)cc(/C=C3/C(=O)NC(=O)N(CC)C3=O)c2C)sc2c1CCCC2	nt	nt	2%	nt	nt
OCCC1CN(Cc2cccn2-c2cccnc2)CCN1CCc1ccccc1 (stereo not given)	7%	-5%	4%	-17%	-2%
Cc1cc(C)cc(NC(=O)C(OC(=O)c2ccc(NC(=O)CC#N)cc2)c2ccccc2)c1 (stereo not given)	nt	11µM*	25%	-2%	-10%
CCN(CC)S(=O)(=O)c1ccc2nc(CCl)[nH]c2c1	-5%	-20%	-2%	40µM*	-7%
Nc1ccc(C(=O)N/N=C/c2cn(Cc3ccc(F)cc3)c3ccccc23)cc1	4%	-40%	-4%	2%	-13%
O=C(CCS(=O)(=O)c1ccccc1)Nc1nc2ccc(F)cc2s1	nt	-18%	13%	?	-11%
CCc1ccc(N2C=C(C(=O)OC)C(c3ccc(OC)cc3)C(C#N)=C2N)cc1 (stereo not given)	nt	nt	12%	nt	nt
O=C(O)c1ccccc1SCCS(=O)(=O)c1ccc(Cl)cc1Cl	8%	-20%	-14%	45µM*	3%
Cc1ccc(NC(=O)CSc2nn(-c3ccccc3)c(=S)s2)cc1S(=O)(=O)N(C)C	-2%	28µM*	nt	-1%	-19%
OC1(Cc2ccccc2)CCNCC1	2%	-22%	-2%	45µM*!	5%
COc1ccc(-n2c(Cn3nnc4ccccc43)n[nH]c2=S)cc1	-16%	-20%	22%	0%	-7%
CCC1(c2ccccc2)NC(=O)N(CC(=O)NC2CCCC2)C1=O (stereo not given)	nt	-4%	-9%	-2%	-8%
